# From PubChem
# The list is not random: actives were taken first. Their share in the collection is about 3%.
# 5-HT1A blocker = blocks the human serotonin 5-HT1a receptor; P08908; CHO 5-HT1a Ga15 NFAT-bla reporter, antagonist mode; inhibition, % at 10 µM; hit rate 0.68% among 62,000; AID 612;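 active means inhibition above the mean of all tested compounds plus 3 SD, cut at about 43% in these data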;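 further: receptor stimulated by 5-CT agonist at 100 nM near EC80; beta-lactamase reporter measured by ratiometric fluorescence of a cleavable substrate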
# Target sequence (P08908 whole entry, looked up): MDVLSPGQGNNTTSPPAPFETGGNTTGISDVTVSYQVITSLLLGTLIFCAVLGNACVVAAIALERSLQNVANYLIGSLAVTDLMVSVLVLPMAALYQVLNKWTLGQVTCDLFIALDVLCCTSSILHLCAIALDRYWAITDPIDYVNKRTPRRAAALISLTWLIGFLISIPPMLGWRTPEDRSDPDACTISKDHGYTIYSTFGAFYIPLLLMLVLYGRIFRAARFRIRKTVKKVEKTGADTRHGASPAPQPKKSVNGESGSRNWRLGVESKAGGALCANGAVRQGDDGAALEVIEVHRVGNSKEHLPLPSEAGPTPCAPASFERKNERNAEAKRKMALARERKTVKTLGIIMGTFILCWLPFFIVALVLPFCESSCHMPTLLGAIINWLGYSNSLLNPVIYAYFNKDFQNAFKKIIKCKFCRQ
# HTR1E agonist = 5-HT1E (human) receptor agonism; CHO 5-HT1E Ga15 NFAT-bla reporter, FRET; 0% DMSO wells, 100% control agonist wells; activation, % at 6 µM; hit rate 0.69% among 65,000; AID 574;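 active means activation above a set limit, the screen-wide mean activation plus 3 SD, cut at about 8.5% in these data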;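 further: 100% = positive control agonist at 1 µM giving full maximal response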
# HTR1E antagonist = blocks the human 5-HT1E serotonin receptor; P28566; CHO 5-HT1E Ga15 NFAT-bla reporter, FRET, antagonist; inhibition, % at 6 µM; hit rate 0.99% among 65,000; AID 571;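 active means inhibition above a set limit, the mean inhibition across every tested compound plus 3 SD, cut at about 29% in these data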;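 further: signal is the 460 over 535 nm emission ratio of beta-lactamase substrate; 0% = agonist plus DMSO wells and 100% = wells without agonist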
# HTR1A agonist = 5-HT1a (human) receptor agonism; P08908; CHO 5-HT1a Ga15 NFAT-bla reporter, FRET ratio; 0% basal, 100% maximal reference agonist; activation, % at 10 µM; hit rate 0.56% among 65,000; AID 567;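 active means activation above the screen-wide mean activation plus 3 SD, cut at about 19% in these data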;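 further: 0% = DMSO wells and 100% = 5-CT at EC100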
# HER2 expr 66K = inhibitors of human Her2 kinase expression. SKBR-3 HER2 protein level, AlphaScreen, 18-24 h; hits give low values. HER2 level % of control, % at 10 µM. hit rate 0.69% among 65,000;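 active means HER2 level under 5% of the carrier-only control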;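 further: 100% = DMSO carrier and 0% = 500 nM PU-H71 HSP90 inhibitor; lower value means stronger loss of Her2 protein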
# * marks the source's active call; other numbers are inactive results; . = not tested or not shown.
SMILES,5-HT1A blocker,HTR1E agonist,HTR1E antagonist,HTR1A agonist,HER2 expr 66K
Cc1onc(-c2ccccc2)c1C(=O)n1nnc2ccccc21,-3,0,-1,2,2.2*
CC1CCCCN1C(=O)Cn1c(=O)n(C2CCCCC2)c(=O)c2ccccc21 (configuration not stated),5,-1,5,0,90
COc1cc([C@@H]2c3cc4c(cc3[C@H](O)[C@H]3COC(=O)[C@H]23)OCO4)cc(OC)c1OC,.,0,73*,-3,59
CCCCn1ccnc1C(=O)c1ccc(S(=O)(=O)N(CCOC)CCOC)cc1,3,0,4,-3,77
O=C(OCc1cc(Cl)ccc1OC(F)F)c1cc(S(=O)(=O)O)ccc1O,0,0,-3,0,72
N#Cc1nc(-c2ccccc2Cl)oc1N1CCCCC1,.,0,33*,-1,84
C=CS(=O)(=O)c1ccc(Oc2ccc(S(=O)(=O)C=C)cc2)cc1,106*,-1,103*,-4,-22*
O=S(=O)(c1ccc(NCCc2c[nH]c3ccccc23)nc1)N1CCOCC1,0,0,-7,0,108
CCn1c(CNc2ccccc2Cl)nnc1SCC(=O)NCc1ccccc1,6,1,-8,-1,101
O=C(NC(=O)N1CCN(c2ccccc2F)CC1)c1ccccc1,5,18*,11,17,90
Cc1cc(/C=N/n2cnnc2)c(C)n1-c1ccc(C(=O)O)cc1,-15,-1,-6,-3,88
CS(=O)c1nc(-c2ccc(Br)cc2)cc(-c2ccccc2)c1C#N (configuration not stated),81*,2,43*,-6,-22*
Cc1nc2ccc(S(=O)(=O)NCC(=O)N3CCC(C)CC3)cc2s1,-11,0,4,-3,123
CCOC(=O)CC(=O)CSc1nc(N)c(C#N)c(-c2ccc(Cl)cc2)c1C#N,.,0,15,3,69
CC(C)(C)NC(=O)CSc1ncnc2c1nnn2Cc1ccccc1Cl,0,-1,5,-1,4.8*
O=C1c2ccccc2C(O)N1Cc1ccco1 (configuration not stated),4,0,19,0,83
CCCCOc1ccc(CN(C)c2ncnc(N)n2)cc1,.,0,32*,0,78
O=C(COC(=O)c1ccccn1)Nc1cc(Cl)ccc1Cl,-3,1,-8,-1,77
Cc1nn(C(=O)CCCC(=O)n2nc(C)c(Cl)c2C)c(C)c1Cl,0,0,-3,-2,107
O=C(Nc1cccc(-c2nc3ccccc3[nH]2)c1)c1cccc(NC(=O)c2ccco2)c1,33,0,43*,2,-17*
Cn1cc(Cl)nc1C(O)c1ccccc1 (configuration not stated),.,-1,0,-2,126
N=c1n(CCN2CCCCC2)c2ccccc2n1CC(O)COc1ccccc1 (configuration not stated),49*,0,-9,-1,145
c1cc2[nH]snc2c2nc(C3CC3)nc12,22,0,18,-3,112
CN1CCN(c2nc(-c3cccnc3)nc3ccccc23)CC1,10,42*,-3,1,113
O=C(NCCCN1CCCC1)c1cccc(N2CCCC2=O)c1,7,-1,0,-2,100
SMILES,5-HT1A blocker,HTR1E agonist,HTR1E antagonist,HTR1A agonist,HER2 expr 66K
O=C(CSc1ccccc1)Nc1ccccc1N1CCOCC1,-3,-1,9,-4,98
S=c1[nH]nc(COc2ccc3c(c2)OCO3)n1-c1ccccc1,8,28*,-3,-3,103
C=CCn1cnc2c(c1=O)c1nc3ccccc3nc1n2/N=C/c1cc(OC)c(OC)c(OC)c1,-35,1,1,3,-25*
O=c1c2sc3nc(N4CCOCC4)c4c(c3c2ncn1Cc1ccco1)CCCC4,.,0,6,3,43
N#CCCN1CCN(C(=S)c2ccc(-c3cc(Cl)ccc3Cl)o2)CC1,10,0,31*,-5,105
COc1ccc(S(=O)(=O)N2CC3C4C=CC(C4)C3C2)cc1 (configuration not stated),2,0,12,1,80
O=C(Nc1nccs1)C1C2/C=C\CCCCC21 (configuration not stated),17,1,2,2,-28*
CCCCN(C)CCCNC(=O)CCn1nc(-c2ccccc2)ccc1=O,4,22*,6,-4,89
CC1(C)CC(=O)C(C(C2=C(O)CC(C)(C)CC2=O)c2cccc(O)c2)C(=O)C1 (configuration not stated),5,0,0,0,109
COc1ccccc1N1CCN(CC(O)COc2ccc3c(C)cc(=O)oc3c2)CC1 (configuration not stated),88*,0,-2,4,64
Cn1c(C(=O)N2CCN(c3ccccn3)CC2)cc2c(=O)n(C)c3ccccc3c21,1,21*,5,0,90
CC(C)C(=O)Nc1cc(C(F)(F)F)ccc1N1CCOCC1,1,0,12,-1,119
Cc1cc(-c2nn3c(-c4ccccc4)nnc3s2)c2ccccc2n1,0,2,30*,-1,45
N#CC(C#N)=c1ccc2c(c1)N1C3=C(CCCC3)CC3CCCCC31N=2 (configuration not stated),0,0,3,-1,-28*
N#CCC(=O)Nc1ncn(Cc2ccccc2Cl)n1,0,0,0,-1,105
Cc1nc(Nc2ccc(F)cc2)[nH]c(=O)c1CCC(C)C,52*,0,-8,1,109
CCCc1nc2oc3c(N4CCNCC4)ncnc3c2c2c1CCCC2,4,-1,14,-1,-15*
C=CCOC(=O)C1=C(C)Nc2nnnn2C1c1cc(OC)ccc1OC (configuration not stated),7,0,11,2,-18*
COc1ccc2cc3cc(C(=O)Nc4ccccc4N4CCN(C)CC4)oc3nc2c1,26,2,5,14,11
COc1ccc(NC(=O)Cn2cccc2)cc1Cl,3,-1,6,141*,92
Cc1ccc(C)n1-c1ccc(N2CCOCC2)nc1,-5,0,3,2,-19*
Oc1c(CN2CCCCC2)cc(Br)c2cccnc12,47*,1,41*,11,31
[O-][N+]1=c2ccc(Nc3ccccc3)cc2=NC12CCCCC2,55*,0,30*,-3,-17*
COc1ccccc1N1CCN(CCCC(=O)c2ccc(F)cc2)CC1,93*,3,11,4,118
COC(=O)c1[nH]c2cc(C)ccc2c1NC(=O)CN1CCN(C(=O)c2ccco2)CC1,6,0,-5,-1,90
